Assay results as given in PubChem BioAssay (NCATS).
Records with an inconclusive call do not appear. Active and inactive are the calls of the source. Calls follow the shape of the dose curve; as a rule, active = well fitted inhibition curve with a large enough effect; inconclusive = small, poorly fitted or top-dose-only effect; inactive = no such curve, though single readings can be large or run the other way.
Potency is read from the fitted curve at half-maximal effect.

Assay: BET inhibitor-based combinations targeting novel dependencies in MECOM-rearranged (r) AML: HNT-34 cell line (AID 2202234); also: nearly all actives have a fitted effect of over 35% in size;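 as to viability (% of control): plate controls were vehicle wells for no effect and cell-free wells for full effect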
Details: HNT-34 AML viability, CellTiter-Glo luminescence, 48 h; series mostly up to 46 µM; viability (% of control): at the top concentration
Procedure, shortened: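 Cells were plated at 500 per well and exposed to each drug across an 11-point dose range for 48 hr at standard incubator conditions. Viability was read by CellTiter-Glo luminescence, and activity was expressed as AUC and per-cell-line Z-transformed AUC.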
For `COc1ccc2[nH]c(S(=O)Cc3ncc(C)c(OC)c3C)nc2c1` (stereo not drawn), the “viability (% of control)” value was 75% (inactive).
For `CC(/C=C/C(=O)NO)=C\[C@@H](C)C(=O)c1ccc(N(C)C)cc1`, the Potency was 0.934 µM (active).
With `C=CC(=O)Nc1cccc(Nc2nc(Nc3ccc(N4CCN(C(C)=O)CC4)cc3OC)ncc2C(F)(F)F)c1` the Potency was 4.17 µM (active).
With `O=C(c1ccc(/C=C/c2n[nH]c3ccccc23)cc1)N1CCNCC1` the Potency was 3.72 µM (active).
With `C#Cc1cccc(Nc2ncnc3cc(OCCOC)c(OCCOC)cc23)c1` the Potency was 5.25 µM (active).
In the case of `COc1ccc(Cl)c(Nc2nc3ccccc3nc2NS(=O)(=O)c2cccc(NC(=O)C(C)(C)N)c2)c1`, the Potency is reported as 23.5 µM (active).
With `C[C@@H]1COC(Nc2ccc3ncnc(Nc4ccc(OCc5nccs5)c(Cl)c4)c3c2)=N1` the Potency was 20.9 µM (active).
In the case of `Cn1cc(-c2cnn3c(N)c(Br)c(C4CCCNC4)nc23)cn1` (stereo not drawn), the Potency is reported as 10.5 µM (active).
